For 40 compounds, fluorescence slope and NADPH fluorescence slope results are on record in PubChem BioAssay.

Structures are written as SMILES. Activity calls are given as the source filed them.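 The calls were made as follows, unless noted: active = fluorescence slope higher than the sample average by over 3 SD (cut at about -0.22 in these data, passing the limit was not always enough); inactive = the rest.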

Sequence of Voltage-gated potassium channel subunit beta-2 (Rattus norvegicus) (P62483 whole entry, looked up): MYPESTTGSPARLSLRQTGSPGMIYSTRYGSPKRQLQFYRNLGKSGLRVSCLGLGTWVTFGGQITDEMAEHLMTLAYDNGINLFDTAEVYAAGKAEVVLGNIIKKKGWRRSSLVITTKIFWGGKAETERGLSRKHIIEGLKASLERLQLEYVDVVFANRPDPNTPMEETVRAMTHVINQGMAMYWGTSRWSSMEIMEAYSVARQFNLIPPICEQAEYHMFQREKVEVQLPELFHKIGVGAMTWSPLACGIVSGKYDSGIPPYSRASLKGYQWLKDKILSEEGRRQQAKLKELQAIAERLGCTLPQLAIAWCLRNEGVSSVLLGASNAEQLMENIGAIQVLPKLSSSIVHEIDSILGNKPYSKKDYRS

One experiment concerns the target Voltage-gated potassium channel subunit beta-2 (Rattus norvegicus) (UniProt P62483). Description: KvBeta enzyme negative modulators, primary screen, biochemical, NADPH fluorescence (AID 622).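 Also: slope of raw intensity against log time taken from 70 to 1610 s.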 As to conditions: recombinant KvBeta, 4-cyanobenzaldehyde reduction, at 10 µM, active compounds read high.
For the compound `CCN(C(C)=O)c1nnc(CSc2nc3ccccc3s2)s1`, the fluorescence slope was -0.475 (inactive).

On to `CC(=O)NC1(C(F)(F)F)NC(=O)N(CC(C)C)C1=O` (stereo not given), for which the fluorescence slope is -0.5 (inactive).

Consider `CCOc1ccc2nc(Nc3nc4c(c(=O)[nH]3)CCC4)nc(C)c2c1`, for which the fluorescence slope is -0.429 (inactive).

In the case of `CCOC(=O)N1CCC(NC(=O)CCC(=O)N2CC(C)Oc3ccc(Cl)cc32)CC1` (stereo not given), the fluorescence slope was -0.369 (inactive).

As for `Cc1ccccc1C(=O)NC1CCN(Cc2nnnn2Cc2ccccc2)CC1`, the fluorescence slope was -0.585 (inactive).

For the compound `Cc1ccc2c(c1)CCCN2C(=O)C1CCCO1` (stereo not given), the fluorescence slope is -0.417 (inactive).

Consider `CCCCc1ccc(NC(=O)C2CCCO2)cc1` (stereo not given), for which the fluorescence slope is -0.376 (inactive).

In the case of `CC(=O)c1cccc(NC(=O)NCc2ccccn2)c1`, the fluorescence slope is -0.424 (inactive).

Regarding `Cc1ccc(OC(=O)CCC(=O)OCCCC(F)(F)C(F)(F)F)cc1`, the fluorescence slope was -0.382 (inactive).

For `O=C(CSc1nc2ccccc2o1)NC(=O)NCc1ccco1`, the fluorescence slope was -0.333 (inactive).

Regarding `Cc1ccccc1CN1CCN(C(=O)c2cccc(F)c2)CC1`, the fluorescence slope is -0.411 (inactive).

For the compound `CCOC(=O)C1=C(C)NC(=O)NC1c1ccc(Br)s1` (stereo not given), the fluorescence slope was -0.502 (inactive).

For `COc1cccc(C(=O)n2cnnc2N)c1OC`, the fluorescence slope was -0.382 (inactive).

Consider `CN(C)S(=O)(=O)c1ccc(S(=O)(=O)N(Cc2ccco2)Cc2ccccc2Cl)cc1`, for which the fluorescence slope is -0.523 (inactive).

Regarding `CCOc1ccc(S(=O)(=O)Nc2cccc(Cl)c2)cc1`, the fluorescence slope is -0.627 (inactive).

For the compound `CN(C)CCCN1C(=O)c2oc3ccc(Cl)cc3c(=O)c2C1c1cccnc1` (stereo not given), the fluorescence slope is -0.546 (inactive).

In the case of `COc1ccccc1N1CCN(Cc2nnnn2CCc2ccccc2)CC1`, the fluorescence slope was -0.565 (inactive).

In the case of `COc1ccc(-c2noc(COc3ccc(Cl)c(C)c3)n2)cc1`, the fluorescence slope is -0.527 (inactive).

Turning to `CN(CC(=O)Nc1sccc1C#N)C1CCCCC1`, the fluorescence slope was -0.42 (inactive).

`COc1ccccc1-c1cc2nc(C)c(CCC(=O)NCc3ccco3)c(C)n2n1`: the fluorescence slope is -0.587 (inactive).

Regarding `Cc1cc(C)c2cc3c(ccn3C3OC[C@H](O)[C@H](O)[C@H]3O)cc2n1` (stereo not given in full), the fluorescence slope was -0.0157 (active).

For `CCOc1cc(NC(=O)c2ccccn2)c(OCC)cc1NC(=O)CC(C)C`, the fluorescence slope is -0.615 (inactive).

Take `COc1ccc(S(=O)(=O)N(CCN2CCOCC2)Cc2cc(OC)ccc2OC)cc1`: the fluorescence slope was -0.582 (inactive).

As for `CC1(C)CC(=O)CC(C)(C)N1OC(=O)c1ccccn1`, the fluorescence slope was -0.495 (inactive).

With `Nc1ccc(-n2c(N)c(C(=O)NCc3ccc4c(c3)OCO4)c3nc4ccccc4nc32)cc1`, the fluorescence slope was -0.476 (inactive).

On to `CC12CCC(C(=O)O)(c3nc(C#N)c(C#N)nc31)C2(C)C` (stereo not given), for which the fluorescence slope was -0.618 (inactive).

With `CN(C)c1ccc(C(=O)OCC(=O)NC2CCCCC2)cc1`, the fluorescence slope was -0.475 (inactive).

For the compound `CCOC(=O)N1CCN(Cc2nc3c(c(=O)[nH]c(=O)n3C)n2Cc2cc(C)ccc2C)CC1`, the fluorescence slope was -0.505 (inactive).

In the case of `C#CC1(O)CC(C)N(C)C(C)C1` (stereo not given), the fluorescence slope is -0.606 (inactive).

For the compound `O=C(CN(CC1CCCO1)C(=O)CCC(=O)Nc1ccccn1)NCC1CCCO1` (stereo not given), the fluorescence slope was -0.421 (inactive).

With `CC(=O)c1ccc2c3c(cccc13)C(=O)N(c1c(C)nn(C)c1C)C2=O`, the fluorescence slope was -0.633 (inactive).

On to `CC(C)[C@H](NC(=O)NCc1ccc(Cl)cc1)C(=O)O`, for which the fluorescence slope was -0.604 (inactive).

As for `COc1ccc(-n2c(Cc3cccn3C)nnc2SCC(=O)Nc2cccc(Cl)c2)cc1`, the fluorescence slope is -0.609 (inactive).

`COC(=O)/C=c1\sc2ncnn2c1=O`: the fluorescence slope was -0.624 (inactive).

In the case of `COCc1nnc(NC(=O)c2ccc(NC(C)=O)cc2)s1`, the fluorescence slope was -0.527 (inactive).

Consider `Cc1cc(/C=N/n2cnnc2)c(C)n1-c1cccc(Cl)c1`, for which the fluorescence slope was -0.364 (inactive).

In the case of `C=CCNC(=O)C1CC(=O)N(c2ccc(OCC(=O)Nc3ccc(OC)cc3)cc2)C1` (stereo not given), the fluorescence slope is -0.339 (inactive).

Turning to `Cc1cc2c(cc(C(=O)OCC(=O)NCc3cccs3)n2C(C)C)o1`, the fluorescence slope is -0.586 (inactive).

Turning to `COc1ccc(C)cc1C(=O)CCC(=O)Nc1ccccc1N1CCOCC1`, the fluorescence slope is -0.605 (inactive).

Regarding `CC(C)(C)c1ccc(-c2nnc(SCCC#N)n2C2CCCC2)cc1`, the fluorescence slope was -0.483 (inactive).

For another experiment the target is unchanged. Description: KvBeta positive modulators, primary screen, biochemical, NADPH fluorescence (AID 623;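 active = NADPH fluorescence slope more negative than the mean of all samples by about 3 SD, 99.7% confidence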;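 also: fluorescence intensity change per second fitted from 20 to 320 s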). The following applies: Recombinant KvBeta, NADPH fluorescence decrease slope, 10 min; at 10 µM; active compounds read low.
For the compound `CCN(C(C)=O)c1nnc(CSc2nc3ccccc3s2)s1`, the NADPH fluorescence slope is 2.8e-05 (inactive).

Turning to `CC(=O)NC1(C(F)(F)F)NC(=O)N(CC(C)C)C1=O` (stereo not given), the NADPH fluorescence slope is 2e-05 (inactive).

As to `CCOc1ccc2nc(Nc3nc4c(c(=O)[nH]3)CCC4)nc(C)c2c1`, the NADPH fluorescence slope was -5.3e-05 (inactive).

`CCOC(=O)N1CCC(NC(=O)CCC(=O)N2CC(C)Oc3ccc(Cl)cc32)CC1` (stereo not given): the NADPH fluorescence slope is -5e-05 (inactive).

As for `Cc1ccccc1C(=O)NC1CCN(Cc2nnnn2Cc2ccccc2)CC1`, the NADPH fluorescence slope was -4.3e-05 (inactive).

Take `Cc1ccc2c(c1)CCCN2C(=O)C1CCCO1` (stereo not given): the NADPH fluorescence slope was -4e-05 (inactive).

As to `CCCCc1ccc(NC(=O)C2CCCO2)cc1` (stereo not given), the NADPH fluorescence slope was -3e-05 (inactive).

On to `CC(=O)c1cccc(NC(=O)NCc2ccccn2)c1`, for which the NADPH fluorescence slope was -4.2e-05 (inactive).

On to `Cc1ccc(OC(=O)CCC(=O)OCCCC(F)(F)C(F)(F)F)cc1`, for which the NADPH fluorescence slope is -5.9e-05 (inactive).

On to `O=C(CSc1nc2ccccc2o1)NC(=O)NCc1ccco1`, for which the NADPH fluorescence slope is -3.3e-05 (inactive).

Consider `Cc1ccccc1CN1CCN(C(=O)c2cccc(F)c2)CC1`, for which the NADPH fluorescence slope was -1.4e-05 (inactive).

For the compound `CCOC(=O)C1=C(C)NC(=O)NC1c1ccc(Br)s1` (stereo not given), the NADPH fluorescence slope was -6.2e-05 (inactive).

In the case of `COc1cccc(C(=O)n2cnnc2N)c1OC`, the NADPH fluorescence slope is 8e-06 (inactive).

Turning to `CN(C)S(=O)(=O)c1ccc(S(=O)(=O)N(Cc2ccco2)Cc2ccccc2Cl)cc1`, the NADPH fluorescence slope is 8.8e-06 (inactive).

For `CCOc1ccc(S(=O)(=O)Nc2cccc(Cl)c2)cc1`, the NADPH fluorescence slope was -2.5e-05 (inactive).

As for `CN(C)CCCN1C(=O)c2oc3ccc(Cl)cc3c(=O)c2C1c1cccnc1` (stereo not given), the NADPH fluorescence slope is -5.3e-05 (inactive).

Consider `COc1ccccc1N1CCN(Cc2nnnn2CCc2ccccc2)CC1`, for which the NADPH fluorescence slope is 8e-05 (inactive).

Take `COc1ccc(-c2noc(COc3ccc(Cl)c(C)c3)n2)cc1`: the NADPH fluorescence slope was -4.1e-05 (inactive).

Regarding `CN(CC(=O)Nc1sccc1C#N)C1CCCCC1`, the NADPH fluorescence slope was -1.4e-05 (inactive).

For the compound `COc1ccccc1-c1cc2nc(C)c(CCC(=O)NCc3ccco3)c(C)n2n1`, the NADPH fluorescence slope is -4.5e-05 (inactive).

As to `Cc1cc(C)c2cc3c(ccn3C3OC[C@H](O)[C@H](O)[C@H]3O)cc2n1` (stereo not given in full), the NADPH fluorescence slope was -2.8e-05 (inactive).

On to `CCOc1cc(NC(=O)c2ccccn2)c(OCC)cc1NC(=O)CC(C)C`, for which the NADPH fluorescence slope was 4.7e-06 (inactive).

`COc1ccc(S(=O)(=O)N(CCN2CCOCC2)Cc2cc(OC)ccc2OC)cc1`: the NADPH fluorescence slope was -1.5e-06 (inactive).

Regarding `CC1(C)CC(=O)CC(C)(C)N1OC(=O)c1ccccn1`, the NADPH fluorescence slope is 2e-05 (inactive).

Regarding `Nc1ccc(-n2c(N)c(C(=O)NCc3ccc4c(c3)OCO4)c3nc4ccccc4nc32)cc1`, the NADPH fluorescence slope was -3e-05 (inactive).

Take `CC12CCC(C(=O)O)(c3nc(C#N)c(C#N)nc31)C2(C)C` (stereo not given): the NADPH fluorescence slope is -3.8e-05 (inactive).

On to `CN(C)c1ccc(C(=O)OCC(=O)NC2CCCCC2)cc1`, for which the NADPH fluorescence slope is -3.6e-05 (inactive).

In the case of `CCOC(=O)N1CCN(Cc2nc3c(c(=O)[nH]c(=O)n3C)n2Cc2cc(C)ccc2C)CC1`, the NADPH fluorescence slope was -5.3e-05 (inactive).

As to `C#CC1(O)CC(C)N(C)C(C)C1` (stereo not given), the NADPH fluorescence slope was 3.5e-06 (inactive).

Consider `O=C(CN(CC1CCCO1)C(=O)CCC(=O)Nc1ccccn1)NCC1CCCO1` (stereo not given), for which the NADPH fluorescence slope is -3e-05 (inactive).

As to `CC(=O)c1ccc2c3c(cccc13)C(=O)N(c1c(C)nn(C)c1C)C2=O`, the NADPH fluorescence slope was -5.6e-06 (inactive).

For the compound `CC(C)[C@H](NC(=O)NCc1ccc(Cl)cc1)C(=O)O`, the NADPH fluorescence slope is -3.7e-05 (inactive).

Take `COc1ccc(-n2c(Cc3cccn3C)nnc2SCC(=O)Nc2cccc(Cl)c2)cc1`: the NADPH fluorescence slope is 1.6e-05 (inactive).

As for `COC(=O)/C=c1\sc2ncnn2c1=O`, the NADPH fluorescence slope is -1.3e-05 (inactive).

For the compound `COCc1nnc(NC(=O)c2ccc(NC(C)=O)cc2)s1`, the NADPH fluorescence slope is -3.7e-06 (inactive).

`Cc1cc(/C=N/n2cnnc2)c(C)n1-c1cccc(Cl)c1`: the NADPH fluorescence slope is -3.8e-05 (inactive).

On to `C=CCNC(=O)C1CC(=O)N(c2ccc(OCC(=O)Nc3ccc(OC)cc3)cc2)C1` (stereo not given), for which the NADPH fluorescence slope was -4.8e-05 (inactive).

Turning to `Cc1cc2c(cc(C(=O)OCC(=O)NCc3cccs3)n2C(C)C)o1`, the NADPH fluorescence slope is -5.1e-05 (inactive).

On to `COc1ccc(C)cc1C(=O)CCC(=O)Nc1ccccc1N1CCOCC1`, for which the NADPH fluorescence slope is -5.1e-05 (inactive).

With `CC(C)(C)c1ccc(-c2nnc(SCCC#N)n2C2CCCC2)cc1`, the NADPH fluorescence slope is -3e-05 (inactive).
